Sampled rows, rich in hits. Any-hit rate of the full collection: about 21%.
DT40 TDP1 CPT – qHTS for Inhibitors of human tyrosyl-DNA phosphodiesterase 1 (TDP1): qHTS in cells in presence of CPT | chicken DT40 Tdp1-/-;hTDP1 cells + 20 nM CPT, ATP luminescence, 48 h | Potency, µM (highest dose often 46.2 µM), for the others: at the top dose activity change, negative = growth inhibition, most hits filed as inhibitors | 420,000 compounds, 12% hits; further: potency means the concentration at half of the fitted maximal effect; on the % scale 0 is the no-effect control and ±100 the full control effect; nearly all actives have a fitted effect of over 55% in size
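Chicken DT40 Tdp1-/- cells stably complemented with human TDP1 were seeded at 400 cells/well in medium containing 20 nM camptothecin, exposed to pin-transferred compounds, and grown at 37 °C for at least 48 hr. Viability was read as ATP luminescence.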
TDP1 cell noCPT – qHTS for Inhibitors of human tyrosyl-DNA phosphodiesterase 1 (TDP1): qHTS in cells in absence of CPT; DT40 Tdp1-/- hTDP1 cells, no CPT, ATP luminescence, 48 h; Potency, µM (series often up to 46.2 µM), without a hit: at the highest dose activity change, negative = growth inhibition, most hits filed as inhibitors; 420,000 compounds, 15% hits; AID 686978, 2013; further: potency means the concentration at half of the fitted maximal effect; on the % scale 0 is the no-effect control and ±100 the full control effect; nearly all actives have a fitted effect of over 55% in size
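Luminescent ATP content (CellTiter-Glo) served as the growth readout. Knockout chicken DT40 cells expressing human TDP1 were exposed to compounds without camptothecin for a minimum 48 hr at 37 °C.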
IL-1B inflam inh – qHTS for Inhibitors of Inflammasome Signaling: IL-1-beta AlphaLISA Primary Screen | THP-1 LPS/ATP IL-1B secretion, AlphaLISA, 16 h; active compounds read low | activity change, % at 57.5 µM | 360,000 compounds, 4.7% hits; in the data active means activity change below about -50%; inconclusive means mostly about -30% to -49%; further: on the % scale 0 is the no-effect control and ±100 the full control effect
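THP-1 cells pretreated 1 hr with compounds (up to 57.5 uM final), then stimulated with LPS (250 ng/mL final) plus ATP (1.25 mM final); secreted IL-1B measured by AlphaLISA after 16 hr, decreased signal indicating inhibition.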
D3 antag – qHTS of D3 Dopamine Receptor Antagonist: qHTS. 360,000 compounds, 2.5% hits. D3R cells, DiscoveRx beta-arrestin luminescence, antagonist mode; active compounds read low. D(3) dopamine receptor (Homo sapiens), P35462. max response, negative = inhibition, %; in the data active means max response below about -50%; inconclusive means no clear call, values can overlap the other calls; further: on the % scale 0 is the no-effect control and ±100 the full control effect
Target sequence (P35462 whole entry, looked up): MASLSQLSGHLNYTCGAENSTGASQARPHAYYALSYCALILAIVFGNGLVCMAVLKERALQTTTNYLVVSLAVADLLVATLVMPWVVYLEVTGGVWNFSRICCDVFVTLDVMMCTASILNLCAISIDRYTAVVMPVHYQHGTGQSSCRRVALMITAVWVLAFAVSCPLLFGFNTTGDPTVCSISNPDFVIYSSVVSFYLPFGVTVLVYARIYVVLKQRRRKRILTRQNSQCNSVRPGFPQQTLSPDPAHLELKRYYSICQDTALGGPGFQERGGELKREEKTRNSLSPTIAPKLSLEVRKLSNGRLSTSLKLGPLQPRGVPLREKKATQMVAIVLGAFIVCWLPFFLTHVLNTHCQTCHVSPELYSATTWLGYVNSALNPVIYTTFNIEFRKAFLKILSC
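Cells plated overnight at 1500 cells/well, then exposed to library compounds with dopamine controls for 90 minutes at 37 degrees C. DiscoveRx reagent added for 30–60 minutes at room temperature; luminescence read, quantitative HTS format.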
DRD3 agonist – qHTS of D3 Dopamine Receptor Agonist: qHTS; D(3) dopamine receptor (Homo sapiens), P35462; 410,000 compounds, 0.58% hits; max activation, %; D3R DiscoveRx beta-arrestin cells, luminescence, 90 min; AID 652048, 2013; in the data active means max activation above about 30%; further: 0% is about no effect
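Cells at 1500/well, incubated overnight, then treated with pinned compounds (dopamine as control) for 90 min at 37 degrees C. DiscoveRx reagent added for 30 - 60 minutes at room temperature; luminescence read.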
ClpP mod – qHTS Assay for Activators of ClpP. AID 651965, 2013. Potency, µM (highest dose often 57.5 µM), for inactives: at the highest dose activity change, negative = active. ATP-dependent Clp protease proteolytic subunit (Bacillus subtilis (strain 168)), P80244. 340,000 compounds, 1.9% hits. purified B. subtilis ClpP, FRET peptide cleavage, 20 min; active means well fitted falling curve with a large enough effect; inconclusive means small, poorly fitted or top-dose-only effect; inactive means no such curve, though single readings can be large or run the other way; further: potency means the concentration at half of the fitted maximal effect; the source files actives as falling curves though it sought activators and does not explain the sign; nearly all actives have a fitted effect of over 65% in size
Target sequence (P80244 whole entry, looked up): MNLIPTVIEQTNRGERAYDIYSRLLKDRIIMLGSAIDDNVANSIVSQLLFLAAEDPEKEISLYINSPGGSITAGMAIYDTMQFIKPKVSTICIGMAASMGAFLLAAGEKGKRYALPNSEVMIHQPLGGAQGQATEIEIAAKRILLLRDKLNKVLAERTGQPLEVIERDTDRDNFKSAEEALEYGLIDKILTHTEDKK
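Buffer: 100 mM Tris/HCl pH8, 100 mM KCl, 0.05% low protease BSA, 2.5% glycerol, 0.01% Tween-20. ClpP 10 microg/mL final; 20 min RT; delta FRET normalized to ADEP and DMSO controls.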
Active calls of the source: *; ? = inconclusive; nt = no result given. Unless noted, the call rests on the fitted dose curve; in most records, active means well fitted inhibition curve with a large enough effect; inconclusive means small, poorly fitted or top-dose-only effect; inactive means flat fitted curve, though single readings scatter.

SMILES	DT40 TDP1 CPT	TDP1 cell noCPT	IL-1B inflam inh	D3 antag	DRD3 agonist	ClpP mod
COc1ccc(CCC(=O)NC(C)C2CCCO2)cc1 (stereo not given)	17.5%	-9.3%	8.4	6.9	2.6	1.2%
Cc1ccc(CC(=O)Nc2cccc([N+](=O)[O-])c2)cc1	-22.7%	?	-3.0	-4.9	0.4	-0.6%
COc1ccccc1C1Nc2cccc3cccc(c23)N1	14.6µM*	20.6µM*	-24.3	?	-9.3	?
COCCn1c(/C=C/c2ccccc2)nc2ccccc21	-21.9%	?	-1.6	1.7	-2.1	nt
C=CC[C@H](CC(=O)N(CCO)Cc1ccccc1)C(=O)N[C@@H](COC(=O)[C@@H](CC=C)Cc1ccc(F)cc1)Cc1c[nH]c2ccccc12	16.4µM*	23.1µM*	?	-3.5	-20.6	1.2%
O=S(=O)(N/N=C/c1cccc(OC2CSC2)c1)c1ccccc1	16.4µM*	?	4.0	-66.2*	-10.0	-1.5%
Cn1c(=O)c2c(ncn2CC(=O)N2CCOCC2)n(C)c1=O	6.5%	-2.2%	0.5	-12.5	1.5	31.6µM*
CN1OC[C@@H]2CN(S(=O)(=O)c3cccc(C(F)(F)F)c3)[C@H](c3ccc(-c4cccnc4)cc3)C[C@@H]21	29.1µM*	20.6µM*	21.8	-12.6	-7.2	-2.4%
C/C(=N/NC(=O)CN1CCN(S(=O)(=O)c2ccc(Br)cc2)CC1)c1cccnc1	2.7%	?	-2.3	-10.6	4.6	0.4%
C=Cc1cccc(NC(=O)c2ccc(NC(=O)c3ccco3)cc2)c1	14.6µM*	6.51µM*	-9.5	2.4	-0.6	-0.6%
CCCCN(C)C(=O)c1oc2ccc(S(=O)(=O)N3CCCCCC3)cc2c1C	18.4µM*	?	-67.6*	-75.1*	-5.9	-1.5%
N#CC1(NC(=O)CN2C(=O)NC(Cc3c[nH]c4ccccc34)C2=O)CCCCC1 (stereo not given)	-8.6%	-13.9%	7.3	0.0	-21.3	1.0%
COc1ccc(-c2cc(=O)c3ccccc3o2)cc1	?	?	15.0	-23.5	-10.9	4.2%
CCn1c(C)nc2cc(C(=O)OC(C(F)(F)C(F)F)C(F)(F)C(F)F)ccc21	?	18.4µM*	1.9	75.9	8.0	1.1%
CC(SC(C)C(=O)NN=Cc1cccc(F)c1)C(=O)NN=Cc1cccc(F)c1 (stereo not given)	?	?	16.2	30.6	2.2	nt
Clc1cccc(CSc2nnc(C3CCNCC3)o2)c1	-25.8%	?	nt	nt	-29.6	2.8%
CCC(C)NC(=O)CCc1c(C)nc2nc(-c3cc(OC)cc(OC)c3)nn2c1C (stereo not given)	-27.0%	?	-3.9	38.3	3.2	-2.1%
O=C(Nc1ccccc1C(=O)Nc1ccccc1C(=O)NCc1ccco1)c1ccco1	16.4µM*	?	-1.5	36.9	23.3	22.7%
CCOc1ccc(-c2cc(C(=O)NCc3ccc(C)cc3)c3ccccc3n2)cc1	-16.6%	-13.5%	nt	nt	1.7	?
COc1cccc(C(=O)Nc2cccc3c2ccc2cccn23)c1	16.4µM*	23.1µM*	-29.9	4.4	-1.1	nt
O=C(NCc1cccnc1)c1cc(-c2cccs2)on1	13µM*	?	67.0	-7.5	-11.1	-12.7%
NC(=O)c1cccc(Nc2nc(C(N)CCc3ccccc3)cs2)n1 (stereo not given)	2.06µM*	2.91µM*	0.0	-9.7	4.7	-1.2%
CC(C)CC1C(=O)N(Cc2cn(CCC3OCCCO3)nn2)CCS(=O)(=O)N1Cc1ccc(-c2ccncc2)cc1 (stereo not given)	16.4µM*	18.4µM*	-4.3	-11.9	-6.3	-7.8%
O=C(NCCc1cccs1)c1ccc(Cn2c(SCc3ccc(F)cc3)nc3cccnc32)cc1	?	20.6µM*	nt	nt	1.0	25.1µM*
O=C(CNC1CCCCC1)Nc1ccc([N+](=O)[O-])cc1C(=O)Nc1ccccc1F	?	-29.2%	-13.7	6.5	-5.4	0.2%
SMILES	DT40 TDP1 CPT	TDP1 cell noCPT	IL-1B inflam inh	D3 antag	DRD3 agonist	ClpP mod
O=c1c2oc3ccccc3c2n(Cc2ccccc2F)c(=O)n1Cc1ccco1	-15.3%	-1.3%	nt	nt	-4.1	-1.6%
CCOc1ccccc1NC(=S)N1CCN(c2ccccc2F)CC1	?	20.6µM*	-7.7	-24.7	-12.2	nt
COc1cccc(N(CC(=O)NCCSCc2ccco2)S(=O)(=O)c2ccccc2)c1	-25.4%	?	-12.9	-2.2	-13.8	nt
COc1ccccc1NC(=O)CN1C(=O)CC(c2ccc(C)c(C)c2)=Nc2ccccc21	23.1µM*	23.1µM*	nt	nt	6.8	-4.7%
COCCCN(C(=O)C1CCC1)c1c(N)n(Cc2ccccc2)c(=O)[nH]c1=O	-7.8%	9.6%	31.0	4.6	2.5	-1.3%
CCOC(=O)c1c(NC(=O)COC(=O)c2ccc(O)cc2)sc(C(=O)NC)c1C	18.4µM*	20.6µM*	13.5	51.0	18.5	nt
O=C(C1CCCCN1S(=O)(=O)c1ccccc1)N1CCCCC1 (stereo not given)	?	16.4µM*	21.1	6.8	14.9	-0.2%
CCOc1ccc(-n2c(=O)c3c4c(sc3n(Cc3cccc(C)c3)c2=O)CCCC4)cc1	-2.7%	-26.6%	nt	nt	3.6	0.2%
Cc1cc(C)c(C)c(S(=O)(=O)NCCCN2CCCC2=O)c1C	4.4%	-13.8%	11.0	-10.9	16.9	1.7%
CC(=O)NCCc1nc2ccccc2n1CCOc1ccccc1	-1.4%	2.0%	-2.5	4.9	3.0	-1.8%
Cc1sc2nc(CSCC(=O)N(CCC#N)c3ccccc3)[nH]c(=O)c2c1C	18.4µM*	?	29.3	9.3	-6.5	-5.2%
O=C1NC(=O)N2CCSC2(Cc2ccccc2)N1 (stereo not given)	?	-21.4%	-18.7	2.5	-22.3	-0.2%
